{"source": "PubChem BioAssay (NCI)", "note": "Compounds without any hit were thinned out: in the full panel of roughly 83,000, 20% have a hit.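 Note: values are percent growth. 100 is the growth of untreated cells, values between 100 and 0 indicate rising inhibition; between -100 and 0 indicates cell death.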 A number with no mark means an inactive call. Calls of active or inactive are those of the source. How the source made its calls: active means growth percent below 10; inactive means the rest.", "data": [{"test_system": "HL-60(TB) leukemia", "assay": "NCI-60 one-dose screen, 48 h (100 = growth as untreated, 0 = no growth, -100 = all killed)", "conditions": "10 µM unless noted", "values": [{"smiles": "Oc1ccc(N=Nc2ccc(N=Nc3ccccc3)cc2)cc1", "growth": "7.35% (active)"}, {"smiles": "COCCn1cc(-c2nc(-c3cc4cccnc4n3C)cs2)c2ccccc21", "growth": "42.2%"}, {"smiles": "COc1ccc2c(c1)c(-c1nonc1-c1cn(C)c3ccc(OC)cc13)cn2C", "growth": "-1.01% (active)"}, {"smiles": "CC(=O)NCC1c2c(n(C)c3c(Cl)c(Cl)ccc23)C(=O)NC1(C)C", "note": "(stereo not given)", "growth": "84%"}, {"smiles": "CC(C)N=C(N)/N=C(\\N)Nc1ccc2ccc3ccccc3c2c1", "growth": "-47.8% (active)"}, {"smiles": "O=S(=O)(NCCNc1nccc(-c2c(-c3cccc(O)c3)nc3occn23)n1)c1ccc(C(F)(F)F)cc1", "growth": "79.1%"}, {"smiles": "CC(=O)Nc1ccc(-n2c(O)c(/C=N/NC(=O)Cc3ccccc3Nc3c(Cl)cccc3Cl)sc2=S)cc1", "growth": "99%"}, {"smiles": "CC1=CC(=O)C=CC1=Nc1ccc(N(C)C)cc1", "growth": "-1.75% (active)"}, {"smiles": "CCCCCCCCCCCCCCCCCC1=NCCN1CCOC1=C(Cl)C(=O)c2ccccc2C1=O", "growth": "70.1%"}, {"smiles": "S=C(NCc1ccccc1)NCc1ccccc1", "growth": "84.7%"}, {"smiles": "Fc1ccc(-c2nnc(N3CCOCC3)c3ccccc23)cc1", "growth": "264%"}, {"smiles": "C=C1CC[C@@H]2[C@](C)(COC(C)=O)[C@H](OC(C)=O)CC[C@@]2(C)[C@@H]1CC(Nc1ccc(S(=O)(=O)Nc2nccc(C)n2)cc1)C1=CCOC1=O", "note": "(stereo not given in full)", "growth": "-17.3% (active)"}, {"smiles": "CCOC(=O)c1cc(C#N)n2ncc3ccccc3c12", "growth": "105%"}, {"smiles": "CC(=O)N1N=C(c2ccc(Cl)cc2)CC1c1c(C)nn(-c2ccccc2)c1N(C)Cc1ccccc1", "note": "(stereo not given)", "growth": "82.4%"}, {"smiles": "CC1=CC(=O)CC(C)(C)[C@@]1(O)/C=C/[C@@H](C)O", "growth": "110%"}, {"smiles": "Cc1cc(=O)oc2cc(OC(=O)N3CCN(C)CC3)ccc12", "growth": "106%"}, {"smiles": "N=C(N)c1ccc(-c2ccc(-c3ccc(Cl)c(Cl)c3)o2)cc1", "growth": "-45.5% (active)"}, {"smiles": "N#Cc1cccc(-c2ccc3c(c2)NC(=O)/C3=C\\c2ccc[nH]2)c1", "growth": "64.8%"}, {"smiles": "N#Cc1c(-c2cccc([N+](=O)[O-])c2)cc(-c2ccc(Nc3nc(Nc4ccc(F)cc4)nc(Nc4ccc(F)cc4)n3)cc2)nc1N", "growth": "28.1%"}, {"smiles": "COc1cc(C(=O)O/N=C(\\N)Cc2cccc3ccccc23)cc(OC)c1OC", "growth": "-37.4% (active)"}, {"smiles": "CC1Cc2c(Cl)ncnc2N(C)c2ccc(Cl)cc21", "note": "(stereo not given)", "growth": "13.3%"}, {"smiles": "COC1OC(CO)C(OC)C(O)C1O", "note": "(stereo not given)", "growth": "103%"}, {"smiles": "CS(=O)(=O)Nc1cccc(-c2ccc3ncnc(Nc4ccc(F)c(Cl)c4)c3c2)c1", "growth": "24.8%"}, {"smiles": "CC1(C)C(=O)/C(=C\\c2ccccn2)C[C@]2(C)[C@H]3CC[C@@H]4[C@@H](C(=O)/C=C/c5ccccn5)CC[C@@]4(C)[C@]3(C)CC[C@@H]12", "growth": "-14.4% (active)"}, {"smiles": "Cc1cnc(-c2ccc(-c3ccc(NC(=O)Nc4c(F)cc(F)cc4F)cc3F)c3c2C(=O)NC3)[nH]1", "growth": "58.1%"}, {"smiles": "Cn1cc(Nc2nccc(-c3ccc(N4CCCC4)c(C#N)c3)n2)cn1", "growth": "-17.8% (active)"}, {"smiles": "COc1ccc(/C=N/c2cc(C(C)(C)C)nn2-c2ccccc2)cc1", "growth": "88.3%"}, {"smiles": "CCOC(=O)c1c2c(n(-c3ccc(C#N)cc3)c1-c1ccccc1)C=CCC2", "growth": "82.9%"}, {"smiles": "N#Cc1ccc(-n2cnc(NC(=O)[C@H]3CCN(C#N)C3)c2)cc1", "growth": "-20.8% (active)"}, {"smiles": "Cc1c(Br)cccc1NC(=O)c1sc2nc3c(cc2c1N)CN(Cc1ccccc1)CC3", "growth": "-30.5% (active)"}, {"smiles": "CN(C)c1ccc(/C=C/c2ccnc3ccccc23)cc1", "growth": "12.6%"}, {"smiles": "Cc1nnc2nc(N)[nH]n2c1=O", "growth": "99.6%"}, {"smiles": "Nc1nc2ccc(-c3nc4ccc5[nH]ncc5c4c4c3CCC4)cc2s1", "growth": "30.2%"}, {"smiles": "Nc1c(C(=O)Nc2ccccc2Cl)sc2nc3c(cc12)CN(Cc1ccccc1)CC3", "growth": "75.6%"}, {"smiles": "Cc1cc(C2(c3ccc(O)c(C)c3)OS(=O)(=O)c3ccccc32)ccc1O", "growth": "79%"}, {"smiles": "COc1ccc(C/C(C)=C(/c2ccc(OCCN(C)C)cc2)c2ccc(OC(=O)NCc3ccccc3)cc2)cc1", "growth": "45.1%"}, {"smiles": "COc1ccc(/C=N/NC(N)=S)cc1", "growth": "88.9%"}, {"smiles": "Cc1cc2c3ccccc3ccc2[n+]2ccccc12", "growth": "46.2%"}, {"smiles": "CCc1c(Cl)nc(N)nc1Nc1ccc(C)c(C)c1", "growth": "88.1%"}, {"smiles": "COc1ccc(C(O)c2cc3c(N)c(C(=O)Nc4ccc(Br)cc4)sc3nc2C)cc1", "note": "(stereo not given)", "growth": "-41.5% (active)"}]}]}
